# Results filed as inconclusive are left out. Active and inactive are the calls of the source.
# Assays:
# [1] = Ebola virus entry assay, reporter ratio channel; AC50: Channel type: primary unless noted; outcome: Channel type: primary unless noted
# [2] = Ebola virus entry cell assay, ratio channel
# [3] = High-throughput drug toxicity screening in the BPDCN cell line Gen2.2 (AID 1224824); settings: Gen2.2 BPDCN cells; at 45.8 µM (top of the series);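 further: cells exposed to compounds for 48 h before reading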
# Summary of the method: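 Gen2.2 cells (500/well) in phenol red-free RPMI with 10% FBS were exposed to compounds for 48 h at 37 °C, 5% CO2. Viability was read by CellTiter-Glo luminescence and normalized to DMSO (100%) and 9.2 uM bortezomib (0%).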
# [4] = High-throughput drug toxicity screening in the BPDCN cell line Cal-1 (AID 1224825); settings: Cal-1 BPDCN cell viability, qHTS; at 45.8 µM (top of the series)
# Summary of the method: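 CellTiter-Glo luminescence after 48 h compound exposure; percent activity scaled with DMSO as 100% and bortezomib (9.2 uM final) as 0%. Cal-1 cells seeded at 500/well in RPMI, 10% FBS, no phenol red.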
# [5] = qHTS assay for measurement of the activity of small molecule inhibitors on Zika virus induced Caspase-3 activity in human iPSC derived neural progenitor cells (hNPCs) (AID 1224857; active means well fitted curve in the direction sought with a large enough effect; an effect the other way counts as inactive or inconclusive; further: % of control where 0% means no effect; nearly all actives have a fitted effect of over 65% in size)
# Summary of the method: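 hNPCs seeded 350 cells/well, cultured 16–20 h; compounds added 1 h before ZIKV (2 FFU/cell), 37 C 6 h. Caspase-Glo 3/7 luminescence after 30 min RT; % inhibition from induction scaled to uninfected (0%) and infected (100%) wells.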
# [6] = qHTS assay for measurement of the activity of small molecule inhibitors on Zika virus induced Caspase-3 activity in human astrocytoma cells (AID 1224859; active means well fitted curve in the direction sought with a large enough effect; an effect the other way counts as inactive or inconclusive;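 further: plate controls were ZIKV-infected untreated cells for no effect and uninfected cells for full effect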)
# Summary of the method: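 Luminescence read-out (Caspase-Glo 3/7, 30 min RT) of caspase activity in SNB-19 cells infected 6 h with ZIKV, 2 FFU/cell, after 1 h compound pretreatment; % inhibition from induction normalised to uninfected (0%) and infected (100%) wells.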
# [7] = qHTS Screen of the MIPE 4.0 Collection Against Ewings Sarcoma (RDES) (AID 1259252; active means well fitted curve in the direction sought with a large enough effect; an effect the other way counts as inactive or inconclusive;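 further: 100% = DMSO-treated cells and 0% = medium-only wells without cells; nearly all actives have a fitted effect of over 35% in size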)
# Summary of the method: (§1)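 Viability screen: 48 h incubation at 37C, 95% humidity, 5% CO2 with serially titrated compound, followed by CellTiter-Glo readout.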
# [8] = qHTS Screen of the MIPE 4.0 Collection Against Ewings Sarcoma (TC32) (AID 1259256; active means well fitted curve in the direction sought with a large enough effect; an effect the other way counts as inactive or inconclusive;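 further: 100% = DMSO-treated cells and 0% = medium-only wells without cells; nearly all actives have a fitted effect of over 45% in size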)
# Summary of the method: as §1
# [9] = qHTS assay to identify small molecule inhibitors of chordoma cells - UCH-1 (AID 1259355; active means well fitted curve in the direction sought with a large enough effect; an effect the other way counts as inactive or inconclusive; further: on the % scale 0 is the no-effect control and ±100 the full control effect; nearly all actives have a fitted effect of over 55% in size)
# Summary of the method: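 Screening used approved and investigational drugs in 15-point titration against 800 seeded cells per well. A fixed combination of auranofin with camptothecin, doxorubicin, rubitecan and topotecan followed compound addition, and growth was scored by CellTiter-Glo after 48hr.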
# [10] = qHTS assay to identify small molecule inhibitors of chordoma cells - UCH-2 (AID 1259356; active means well fitted curve in the direction sought with a large enough effect; an effect the other way counts as inactive or inconclusive; further: on the % scale 0 is the no-effect control and ±100 the full control effect)
# [11] = Immunotoxin (HA22) sensitization/mitigation study. Vehicle arm (PBS) (AID 1159510); further: potency means the concentration at half of the fitted maximal effect
# [12] = Immunotoxin (SS1P) sensitization/mitigation study. Vehicle arm (DMEM) (AID 1159513); further: potency means the concentration at half of the fitted maximal effect
compound,measurement,setting,value
CN(C)c1cc(NC(=O)CNC(C)(C)C)c(O)c2c1C[C@@H]1C[C@H]3[C@H](N(C)C)C(=O)C(C(N)=O)=C(O)[C@@]3(O)C(=O)C1=C2O,AC50,[1],8.91 µM (active)
same,outcome,[2],inactive
CN1C[C@H]2c3ccccc3Oc3ccc(Cl)cc3[C@@H]2C1,AC50,[1],14.1 µM (active)
same,AC50,[2],17.8 µM (active)
Clc1ccc2c(c1)C(N1CCNCC1)=Nc1ccccc1O2,AC50,[1],10 µM (active)
same,AC50,[2],12.6 µM (active)
Fc1ccc([C@@H]2CCNC[C@H]2COc2ccc3c(c2)OCO3)cc1,AC50,[1],3.98 µM (active)
same,AC50,[2],5.01 µM (active)
CC(CN(C)C)CN1c2ccccc2CCc2ccccc21 (stereo not given),AC50,[1],6.31 µM (active)
same,AC50,[2],14.1 µM (active)
COCCCC/C(=N\OCCN)c1ccc(C(F)(F)F)cc1,AC50,[1],14.1 µM (active)
same,outcome,[2],inactive
COc1cc(NCc2ccc3nc(N)nc(N)c3c2C)cc(OC)c1OC,AC50,[1],28.2 µM (active)
same,outcome,[2],inactive
CC[C@@H]([C@H](C)O)n1ncn(-c2ccc(N3CCN(c4ccc(OC[C@@H]5CO[C@@](Cn6cncn6)(c6ccc(F)cc6F)C5)cc4)CC3)cc2)c1=O,AC50,[1],3.98 µM (active)
same,AC50,[2],8.91 µM (active)
CNCCCC1c2ccccc2C=Cc2ccccc21,AC50,[1],8.91 µM (active)
same,AC50,[2],8.91 µM (active)
OCCN(CCO)c1nc(N2CCCCC2)c2nc(N(CCO)CCO)nc(N3CCCCC3)c2n1,outcome,[1],inactive
same,outcome,[2],inactive
COc1cc(C(C)=O)ccc1OCCCN1CCC(c2noc3cc(F)ccc23)CC1,AC50,[1],28.2 µM (active)
same,outcome,[2],inactive
COc1ccc([C@@H]2Sc3ccccc3N(CCN(C)C)C(=O)[C@@H]2OC(C)=O)cc1,AC50,[1],25.1 µM (active)
same,outcome,[2],inactive
CC(N)C12CC3CC(CC(C3)C1)C2 (stereo not given),AC50,[1],28.2 µM (active)
same,outcome,[2],inactive
CC(C)NCC(O)COc1ccc(CCOCC2CC2)cc1 (stereo not given),AC50,[1],11.2 µM (active)
same,AC50,[2],15.8 µM (active)
O[C@@H](CNC[C@H](O)[C@H]1CCc2cc(F)ccc2O1)[C@@H]1CCc2cc(F)ccc2O1,AC50,[1],3.55 µM (active)
same,AC50,[2],5.01 µM (active)
C=C(CC)C(=O)c1ccc(OCC(=O)O)c(Cl)c1Cl,AC50,[1],15.8 µM (active)
same,outcome,[2],inactive
C[C@@H](O[C@H]1OCCN(Cc2n[nH]c(=O)[nH]2)[C@H]1c1ccc(F)cc1)c1cc(C(F)(F)F)cc(C(F)(F)F)c1,AC50,[1],28.2 µM (active)
same,outcome,[2],inactive
CSc1ccc2c(c1)N(CCC1CCCCN1C)c1ccccc1S2 (stereo not given),AC50,[1],3.16 µM (active)
same,AC50,[2],6.31 µM (active)
O=c1[nH]c2ccccc2n1CCCN1CCC(n2c(=O)[nH]c3cc(Cl)ccc32)CC1,AC50,[1],25.1 µM (active)
same,"cell viability, % of control (lower = more cytotoxic)",[3],278%
same,viability (% of control),[4],61.6%
same,Potency,[5],inactive
same,outcome,[6],inactive
same,Potency,[7],inactive
same,Potency,[8],inactive
same,Potency,[9],inactive
same,Potency,[10],inactive
Cc1ccc(-c2cc(C(F)(F)F)nn2-c2ccc(S(N)(=O)=O)cc2)cc1,AC50,[1],39.8 µM (active)
same,AC50,[2],11.2 µM (active)
same,Potency,[11],48.1 µM (active)
same,Potency,[12],38.2 µM (active)
CCn1cc(C(=O)O)c(=O)c2ccc(C)nc21,outcome,[1],inactive
same,Potency,[5],inactive
COc1cc([C@@H]2c3cc4c(cc3[C@H](O)[C@H]3COC(=O)[C@H]23)OCO4)cc(OC)c1OC,AC50,[1],5.01 µM (active)
same,Potency,[11],0.0037 µM (active)
same,Potency,[12],0.0083 µM (active)
COc1cc2c(N3CCN(C(=O)Nc4ccc(OC(C)C)cc4)CC3)ncnc2cc1OCCCN1CCCCC1,AC50,[1],10 µM (active)
same,Potency,[11],20.9 µM (active)
CCN(CC)CCCC(C)Nc1ccnc2cc(Cl)ccc12 (stereo not given),AC50,[1],1.12 µM (active)
same,AC50,[2],2.82 µM (active)
O[C@@H](c1cc(C(F)(F)F)nc2c(C(F)(F)F)cccc12)[C@H]1CCCCN1,AC50,[1],1.58 µM (active)
same,AC50,[2],5.62 µM (active)
CNCCCN1c2ccccc2CCc2ccccc21,AC50,[1],7.94 µM (active)
same,AC50,[2],15.8 µM (active)
O=c1[nH]c2ccccc2n1C1CCN(CCCC(c2ccc(F)cc2)c2ccc(F)cc2)CC1,AC50,[1],3.98 µM (active)
same,AC50,[2],7.94 µM (active)
same,Potency,[5],inactive
same,outcome,[6],inactive
same,Potency,[10],inactive
CC1=C(/C=C/C(C)=C/C=C/C(C)=C/C(=O)Nc2ccc(O)cc2)C(C)(C)CCC1,AC50,[1],39.8 µM (active)
same,Potency,[11],1.87 µM (active)
same,Potency,[12],23.5 µM (active)
Cc1cc2c(C(C)C)c(O)c(O)c(C=O)c2c(O)c1-c1c(C)cc2c(C(C)C)c(O)c(O)c(C=O)c2c1O,AC50,[1],39.8 µM (active)
same,Potency,[11],8.33 µM (active)
CN(C)CCC=C1c2ccccc2C=Cc2ccccc21,AC50,[1],10 µM (active)
same,AC50,[2],12.6 µM (active)
CN(C)C(=O)C(CCN1CCC(O)(c2ccc(Cl)cc2)CC1)(c1ccccc1)c1ccccc1,AC50,[1],2.51 µM (active)
same,AC50,[2],11.2 µM (active)
COc1cc(NC(C)CCCN)c2ncccc2c1 (stereo not given),AC50,[1],3.55 µM (active)
same,outcome,[2],inactive
CN(C)CCOC(C)(c1ccccc1)c1ccccn1 (stereo not given),AC50,[1],14.1 µM (active)
same,outcome,[2],inactive
C=C1C[C@@H]2[C@H](CC[C@]3(C)C(=O)CC[C@@H]23)[C@@]2(C)C=CC(=O)C=C12,AC50,[1],25.1 µM (active)
same,AC50,[2],15.8 µM (active)
same,outcome,[6],inactive
same,Potency,[9],inactive
same,Potency,[10],inactive
C=CC(=O)Nc1cc2c(Nc3ccc(F)c(Cl)c3)ncnc2cc1OCCCN1CCOCC1,AC50,[1],2.82 µM (active)
same,Potency,[11],18.7 µM (active)
same,Potency,[12],26.4 µM (active)
CC(=O)Oc1ccccc1C(=O)Nc1ncc([N+](=O)[O-])s1,outcome,[1],inactive
same,outcome,[2],inactive

# Source: PubChem BioAssay (NCATS)
